The campaign covered roughly 360,000 compounds. About 10,000 (2.8%) were called active. Inconclusive results (about 4%) are left out. The entries come from a sample that favours actives as a whole. A number with no mark means an inactive call. Calls follow the shape of the dose curve; as a rule, active = well fitted inhibition curve with a large enough effect; inconclusive = small, poorly fitted or top-dose-only effect; inactive = flat fitted curve, though single readings scatter.
Each compound was assayed against Serine/threonine-protein kinase PLK1 (Homo sapiens) (UniProt P53350) (assay: qHTS for Inhibitors of PLK1-PDB (polo-like kinase 1 - polo-box domain): Primary Screen). Details: Plk1 PBD binding of FITC phosphopeptide, fluorescence polarization.
Sequence of Serine/threonine-protein kinase PLK1 (Homo sapiens) (P53350 whole entry, looked up, the tested form may be a part): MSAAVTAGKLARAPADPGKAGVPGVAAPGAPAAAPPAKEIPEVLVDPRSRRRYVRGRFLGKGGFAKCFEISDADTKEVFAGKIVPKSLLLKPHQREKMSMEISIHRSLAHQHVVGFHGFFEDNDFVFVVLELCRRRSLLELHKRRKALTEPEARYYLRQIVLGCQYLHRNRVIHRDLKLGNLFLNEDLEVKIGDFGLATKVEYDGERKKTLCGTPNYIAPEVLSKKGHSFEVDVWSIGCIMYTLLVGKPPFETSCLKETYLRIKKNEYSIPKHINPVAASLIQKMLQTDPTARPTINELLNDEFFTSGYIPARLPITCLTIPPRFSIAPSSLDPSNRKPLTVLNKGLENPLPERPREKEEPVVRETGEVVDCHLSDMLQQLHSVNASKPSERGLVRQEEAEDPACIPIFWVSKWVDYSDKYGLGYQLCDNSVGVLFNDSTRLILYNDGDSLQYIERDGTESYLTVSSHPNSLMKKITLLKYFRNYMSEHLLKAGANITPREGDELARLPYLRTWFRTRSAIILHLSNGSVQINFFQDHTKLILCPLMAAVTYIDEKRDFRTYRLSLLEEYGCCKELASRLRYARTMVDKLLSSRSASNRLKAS
% is scaled to controls: 0 for no effect and ±100 for the full control effect; potency is read from the fitted curve at half-maximal effect.
Also: nearly all actives have a fitted effect of over 65% in size.
For max response, negative = inhibition in this document: series mostly up to about 57 µM.

| Structure (SMILES) | max response, negative = inhibition [%] | Potency |
| --- | --- | --- |
| OCCc1ccc(NCCc2ccco2)cc1 | -4.52 | – |
| CCCCC[C@H](C)N1C[C@@H](COCc2ccccc2)Oc2cc(N3CC[C@@H](N(C)C)C3)ccc2S1(=O)=O | 4.46 | – |
| COC(=O)C(Cc1c[nH]c2ccccc12)NC(=O)CCNC(=O)c1ccco1 (stereo unspecified) | 3.99 | – |
| O=C(c1cc(C2CCCCN2S(=O)(=O)c2ccccc2)on1)N1CCOCC1 (stereo unspecified) | 3.83 | – |
| COC(=O)C1=C(N)Oc2cc(C)[nH]c(=O)c2C1c1ccc(Cl)cc1 (stereo unspecified) | – | 23.8 µM (active) |
| COc1ccc(C(CNC(=O)c2ccc(OCc3cscn3)cc2)N2CCCC2)cc1 (stereo unspecified) | 3.78 | – |
| CC(C)CCC(=O)Nc1cc(S(=O)(=O)N2CCOCC2)ccc1N1CCCC1 | -0.0205 | – |
| O=C(NCc1ccco1)c1cccc(-c2ccc3nncn3c2)c1 | 6.92 | – |
| COc1cccc(-c2nc3nc(C)cc(C)n3c2NC2CCCCC2)c1 | -13.3 | – |
| CC1=C(C(=O)N2CCOCC2)CC(CC(=O)NCc2ccco2)C(=O)N1Cc1ccc(F)cc1 (stereo unspecified) | -9 | – |
| O=c1ccc2c(-c3ccccc3S(=O)(=O)O)c3ccc(O)c(O)c3oc-2c1O | – | 7.52 µM (active) |
| Clc1ccc2c(c1)C1=C(C(c3ccncc3)O2)C(c2ccc(Br)cc2)n2ncnc2N1 (stereo unspecified) | -0.898 | – |
| COc1ccc(CC(N)c2csc(NC(=O)NC(c3ccccc3)c3ccccc3)n2)cc1 (stereo unspecified) | -3.78 | – |
| COc1ccc(Cl)cc1-c1cc(C(=O)Nc2cc(OC)c(OC)c(OC)c2)[nH]n1 | -0.229 | – |
| O=C(N/N=C/c1ccc(Cl)cc1)c1nc2ccc([N+](=O)[O-])cc2c(=O)[nH]1 | – | 18.9 µM (active) |
| O=C1Nc2cc(C(=O)N3CCN(c4ccc(F)cc4)CC3)ccc2NC1CSCc1cccc(F)c1 (stereo unspecified) | – | 29.9 µM (active) |
| CCOC(=O)C1(CCOC)CCN(Cc2cc3ccccc3s2)CC1 | – | 10.6 µM (active) |
| CCOC(=O)c1c(Cc2ccc(Cl)cc2)c[nH]c1C | -3.47 | – |
| OC[C@@H]1CN(Cc2ccc3c(c2)OCO3)C[C@H](n2cnc3c(NCc4ccco4)ncnc32)O1 | -2.35 | – |
| CC1(C)Cc2ccccc2-c2[nH]c(=S)[nH]c(=O)c21 | -13.9 | – |
| COC(=O)c1c(NC(=O)C2CC(C)=C(C)CC2C(=O)O)sc2c1CCCCC2 (stereo unspecified) | -20.4 | – |
| O=C1CCCc2nn(-c3ccccc3)nc21 | -8.07 | – |

| Structure (SMILES) | max response, negative = inhibition [%] | Potency |
| --- | --- | --- |
| Cn1cc(CCC(=O)NC2CC2)c2ccccc21 | -19.7 | – |
| Cc1ccc(-c2cnc(C(O)c3cccc(C)c3C)[nH]2)cc1 (stereo unspecified) | 2.44 | – |
| O=C(Nc1ccc(Cl)cc1)C1Cc2c(-c3ccc4c(c3)OCO4)ccnc2O1 (stereo unspecified) | -2.05 | – |
| O=C(NC(c1ccc(Cl)cc1)c1cnccn1)C1CCN(Cc2ccc(Cl)cc2)CC1 (stereo unspecified) | 2.32 | – |
| CC(=O)NS(=O)(=O)c1ccc(NC(=O)/C=C/c2ccccc2Cl)cc1 | – | 29.9 µM (active) |
| Cc1cc(C(=O)N/N=C/c2ccc(O)c([N+](=O)[O-])c2)c(C)n1-c1ccc(F)cc1 | -24.1 | – |
| O=C(Nc1nc(-c2ccco2)c(-c2ccco2)s1)c1ccco1 | -24.5 | – |
| CN(Cc1ccc(C(F)(F)F)cc1)C(=O)[C@H]1O[C@@H](n2cnc3c(N)ncnc32)[C@H](O)[C@@H]1O | -3.67 | – |
| OCCN1CCN(C(=S)c2ccc(-c3ccccc3)cc2)CC1 | – | 4.74 µM (active) |
| COc1ccc(CCNC(=O)Nc2ccc3c(c2)c(=O)n(C)n3C)cc1OC | -18.9 | – |
| CC(C)N(C(=O)COC(=O)c1ccccc1C(=O)N1CCN(c2ccc(F)cc2)CC1)C(C)C | -8.86 | – |
| Cc1ccc(-c2ccc(CN3C(C)C(=O)N(Cc4cn(CCC5OCCCO5)nn4)CCS3(=O)=O)cc2)cc1 (stereo unspecified) | -2.81 | – |
| CC(=O)N=c1ncn(CC(COC(C)=O)OC(C)=O)c2nc[nH]c12 (stereo unspecified) | -2.18 | – |
| Cc1ccc(C(=O)NC(=S)Nc2ccc(N3CCOCC3)cc2)cc1 | -12.8 | – |
| COc1ccc(C2C3=C(CCCC3=O)N(CC(=O)O)C3=C2C(=O)CCC3)cc1 | -11.9 | – |
| COc1ccc(NC2CCCN(C(=O)c3ccccc3-c3ncc[nH]3)C2)cc1 (stereo unspecified) | -9.12 | – |
| O=C(OCc1cn([C@H]2C[C@H](c3ccccc3)N(C(=O)c3cccs3)C[C@@H]2O)nn1)c1ccccc1 | -2.46 | – |
| O=C(CN1C(=O)/C(=C\c2ccccc2F)SC1=S)Nc1nc2ccccc2s1 | -28.6 | – |
| O=C(NCCN1CCOCC1)C1CCN(S(=O)(=O)c2ccccc2)CC1 | 1.1 | – |
| O=C(COc1ccccc1)Nc1ccc(N2CCN(C(=O)c3cccs3)CC2)cc1 | – | 26.7 µM (active) |
| Cn1c(Cc2cccc3ccccc23)nnc1SCC(=O)N1CCN(c2cccc(Cl)c2)CC1 | – | 29.9 µM (active) |
| Fc1ccc(COc2cccc(-c3n[nH]c(=S)o3)c2)cc1 | – | 6.7 µM (active) |

| Structure (SMILES) | max response, negative = inhibition [%] | Potency |
| --- | --- | --- |
| COc1ccc(N2c3ccccc3CN(Cc3ccccc3)[C@@H](C)[C@H]2Cc2ccc(-c3ccccc3)cc2)cc1 | 3.32 | – |
| CNC[C@H]1OCc2cnnn2CCCC(=O)N([C@H](C)CO)C[C@@H]1C | -6.68 | – |
| Cc1ccc(S(=O)(=O)N2C[C@H]3C(=O)C[C@@H](c4cccc5ccccc45)N(S(=O)(=O)c4ccc(C)cc4)[C@H]3C[C@H]2c2ccc(Cl)cc2)cc1 | -18.3 | – |
| COc1c(C)cc(C(O)c2ncc(-c3cccc(C(F)(F)F)c3)[nH]2)cc1C (stereo unspecified) | -6.75 | – |
| CNc1cnc(-c2cc(OC)c(OC)c(OC)c2)cn1 | -14 | – |
| O=C(Cc1ccc2c(c1)CCCC2)Nc1ccccc1Cl | – | 16.8 µM (active) |
| O=C(CCc1[nH]c2ccccc2c1Sc1ccccc1)N(CCO)CCO | – | 29.9 µM (active) |
| CC(C(=O)O)N1C(=O)c2cccc3cccc1c23 (stereo unspecified) | -10.8 | – |
| COc1ccccc1C(=O)NC(=S)Nc1ccc(N2CCOCC2)cc1 | – | 26.7 µM (active) |
| COc1ccc(NC(=O)N(C)C[C@@H]2OCc3cn(nn3)CCCC(=O)N([C@H](C)CO)C[C@H]2C)c(OC)c1 | -13 | – |
| CCN(CC)S(=O)(=O)c1ccc(N(C)Cc2cccc(OC)c2OC)nc1 | -1.33 | – |
| CC(=O)c1cccc(-c2cnc3c(NC=O)cc(-c4ccc(N5CCN(C)CC5)cc4)cn23)c1 | 2.15 | – |
| COc1ccc(N2C(=O)CC(SC(C)C)C2=O)cc1 (stereo unspecified) | -4.56 | – |
| O=C(CCC1CCCN(C(=O)Cc2ccc(F)cc2)C1)N1CCN(c2ccccn2)CC1 (stereo unspecified) | 2.42 | – |
| Cc1ccc([C@H]2C[C@H](O)[C@@H](n3cc(COC(=O)c4ccccc4)nn3)CN2CC2CCCCC2)cc1 | 7.82 | – |
| Cc1cccc(-c2cnc(C(O)c3ccc4ccccc4c3)[nH]2)c1 (stereo unspecified) | -0.198 | – |
| Cc1ccc(S(=O)(=O)N2CCC(=O)N([C@H](COCc3ccccc3)C(C)C)CC2)cc1 | -7.98 | – |
| c1cc(-c2ccc3[nH]ccc3c2)n2ccnc2c1 | -9 | – |
| CS(=O)(=O)N1CCCCC1c1cc(C(=O)NCc2ccccc2)no1 (stereo unspecified) | -4.51 | – |
| COc1cccc(-c2cc3nc(NCCOc4ccccc4Cl)n(C)c(=O)c3s2)c1 | -5.38 | – |
| COc1cc(CNC2CCCC2)c(Br)cc1OCc1ccccc1 | -0.667 | – |
| O=C(N[C@H]1CC[C@H](CC(=O)N2CCCCC2)O[C@@H]1CO)c1cccc(F)c1 | 6.09 | – |

| Structure (SMILES) | max response, negative = inhibition [%] | Potency |
| --- | --- | --- |
| CC(C)(C)NC(=O)NC(=O)COC(=O)C1c2ccccc2Oc2ccccc21 | -13.1 | – |
| CCN=C1SC(CC(=O)Nc2ccc(C)cc2)C(=O)N1CC (stereo unspecified) | -1.27 | – |
| O=C(Nc1nc(-c2ccncc2)cs1)C1COc2ccccc2O1 (stereo unspecified) | – | 3.36 µM (active) |
| CC1(C(=O)NS(=O)(=O)Cc2cccc(Cl)c2)CCN1C(=O)Cc1ccccc1 (stereo unspecified) | 0.171 | – |
| COC(=O)c1nc(NC(=O)c2ccc(Cl)cc2)n[nH]1 | – | 26.7 µM (active) |
| COc1ccc(-c2cc(=O)oc3cc(OCC(=O)N[C@@H](Cc4c[nH]c5ccccc45)C(=O)O)ccc23)cc1 | -6.27 | – |
| N#Cc1c(-c2ccccc2)nc(SCc2ccc([N+](=O)[O-])cc2)[nH]c1=O | – | 26.7 µM (active) |
| CC(=O)NN=C(C)c1ccc(NC(=O)C2CC2)cc1 | -11.2 | – |
| CN(C)c1ccnc(Nc2ccc(F)cc2)c1C#N | -0.535 | – |
| Cc1ccsc1/C=N/n1c(=S)[nH]nc(C)c1=O | -9.18 | – |
| COCCCN1C(=O)C(CC(=O)NCc2cccs2)CC(C(=O)N2CCOCC2)=C1C (stereo unspecified) | -4.29 | – |
| N#Cc1c(C(F)(F)F)cc(-c2ccc(Cl)cc2)nc1SCC(=O)O | -8.73 | – |
| Cc1nc([N+](=O)[O-])nn1C12CC3CC(CC(Br)(C3)C1)C2 | – | 4.74 µM (active) |
| CCCCC[C@@H]1C=C(C(=O)OCC)[C@H](c2ccccc2)N1S(=O)(=O)c1ccc(C)cc1 | -0.281 | – |
| COC(=O)[C@]12CCCCC=C1N(Cc1ccc3c(c1)OCO3)C(=O)[C@H](CC(=O)NCc1cccs1)C2 | -8.01 | – |
| C=C1c2c(Cl)ccc(O)c2C(O)=C2C(=O)[C@]3(O)C(O)=C(C(N)=O)C(=O)[C@@H](N(C)C)[C@@H]3[C@@H](O)C12 (stereo partly specified) | – | 23.8 µM (active) |
| COc1ccc(CCCc2nnc(SCc3nc4ccccc4c(=O)[nH]3)n2C)cc1 | – | 3.77 µM (active) |
| CCOC(=O)c1c(C)[nH]c(C)c1C(=O)COC(=O)/C=C/c1cccc([N+](=O)[O-])c1 | 1.23 | – |
| Cc1ccc(-c2nn(-c3ccccc3)cc2C(=O)NC2CCC(O)CC2)cc1 (stereo unspecified) | 6.03 | – |
| CCOc1ccccc1NC(=O)c1cc(S(=O)(=O)N2CCC3(CC2)OCCO3)ccc1F | -1.47 | – |

— PubChem BioAssay AID720504 (National Center for Advancing Translational Sciences (NCATS), 2013)
